44 compounds from PubChem BioAssay AID588405 (Sanford-Burnham Center for Chemical Genomics, 2011) can be followed below.

Among all 360,000 compounds or so, about 6,200 (1.7%) were called active. For the sample, actives were picked, then their nearest neighbours and some compounds at random. Values without a mark were called inactive.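 Rule for the calls: active = inhibition of at least 50% at 20 µM; inactive = the rest.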

The test can be described thus: Peg3 promoter-driven luciferase inhibitors, primary screen, cell-based, HeLa, luciferase luminescence (AID 588405). Conditions: HeLa PEG-Prom luciferase reporter, overnight, at 20 µM, stronger effect = higher value. (In general: Reporter assays use an easily measured gene product as a stand-in for the process of interest.)
As a reminder, the inhibition is the change of the read-out against control, counted positive when it falls. On to `COc1ccccc1NC(=O)CCC(=O)N1CC(C)Oc2ccc(C)cc21` (centres undefined), for which the inhibition was 14.5%. For `COc1cc(OC)cc(-c2sc3ccc(OC)cc3c2-c2ccc3cc[nH]c3c2)c1`, the inhibition was 2.15%. For the compound `COc1ccc(-c2cc(C(F)(F)F)nc(S(C)(=O)=O)n2)cc1OC`, the inhibition was 104% (active).

Regarding `OC[C@@H]1CN(Cc2cccs2)C[C@H](n2cnc3c(Nc4ccccc4)ncnc32)O1`, the inhibition was -9.51%. As for `Cn1cncc1C#Cc1c(-c2ccsc2)sc2ccccc12`, the figure is 44.3%; as for `CCC(C)(C)c1ccc(Oc2ccc(NC(=O)COC(=O)C3=COCCO3)cc2)cc1`, 11.8%. In the case of `CCCCn1nnnc1C(c1cccc(OC)c1OC)N1CCN(C/C=C/c2ccccc2)CC1` (centres undefined), the inhibition was -3.54%. Consider `Cc1ccc(C(=O)O/N=C(\N)c2ccccn2)cc1Cl`, for which the inhibition was 62.4% (active). With `CN1CCN(CCCCOc2ccccc2-c2ccccc2)CC1`, the inhibition was 7.99%. As for `CCc1nc2ccc(C(=O)N3CCN(S(=O)(=O)CC)CC3)cn2c1N(C=O)CCC(C)C`, the figure is -6.03%. As for `COC(=O)Cc1[nH]n(-c2nc3ccccc3s2)c(=O)c1C(C)=Nc1ccc(OC)cc1`, the figure is 89.1% (active). As for `COc1ccc(-c2csc3ncnc(N4CCN(S(=O)(=O)c5ccccc5C#N)CC4)c23)cc1`, the figure is 33.6%; as for `CC(=O)Nc1cccc(-c2cc(NC=O)c3ncc(-c4ccc(F)c(Cl)c4)n3c2)c1`, 40.1%.

As for `CNc1cc(-c2c(OC)cccc2OC)ncn1`, the inhibition is -4.17%.

In the case of `COc1ccc(-c2nc(N)ncc2-c2ccc(Cl)cc2)c(O)c1`, the inhibition was 53.7% (active). On to `Cc1cc(C)n(CC(O)COc2ccc(C(C)(C)C)cc2)n1` (centres undefined), for which the inhibition is -28.6%. As for `O=S1(=O)CC(N2CCN(CCO)CC2)CN1C1CCCC1` (centres undefined), the figure is -8.51%; as for `CN1OC[C@@H]2CN(S(=O)(=O)c3cccc4ccccc34)[C@H](c3ccc(N4CCCCC4)cc3)C[C@@H]21`, -9.16%.

On to `OCCN1CCN(c2ncnc3c2ncn3[C@H]2CN(Cc3ccco3)C[C@@H](CO)O2)CC1`, for which the inhibition is -0.36%.

For `Cc1ccc(N(Cc2cc(=O)[nH]c3ccccc23)C(=O)CCl)cc1`, the inhibition is 106% (active). For `Cc1nn(Cc2ccccc2Cl)c(C)c1NC(=O)Cn1nc([N+](=O)[O-])c(Cl)c1C`, the inhibition is -1.84%. As for `CC1(c2nnc(Cc3ccccc3)o2)CC(c2ccccc2F)=NO1` (centres undefined), the figure is 7.03%; as for `S=C(NCCCc1ccccc1)Nc1ccc(Br)cc1`, 5.05%; as for `Cc1ccccc1C(CC(=O)c1cccs1)C(C#N)C#N` (centres undefined), 98.4% (active). As for `O=C(NCc1cccnc1)c1cc(C2CCCN(C(=O)CCCc3ccccc3)C2)on1` (centres undefined), the figure is -7.2%; as for `O=C(c1ccc(F)cc1)n1c(=S)nc2ccccn21`, -101%; as for `CC(=O)c1ccc(Nc2nc(C(N)c3ccccc3Cl)cs2)cc1` (centres undefined), -22.8%.

On to `CC1(C(=O)NS(=O)(=O)c2ccccc2)CCN1C(=O)Cc1ccc(-c2ccccc2)cc1` (centres undefined), for which the inhibition was -4.22%. For `NC(=O)c1ccc(NC(=O)COC(=O)C(Cc2ccccc2)NC(=O)c2ccccc2)cc1` (centres undefined), the inhibition was -2.3%.

`CCOC(=O)Nc1sc(C(=O)N(C)C)c(C)c1C(=O)OCC`: the inhibition is 16.3%. As for `NC(=O)C1CCN(C(=O)c2ccc(-c3ccccc3)cc2)CC1`, the figure is 5.02%.

`CC(=O)c1cccc(-c2cnc3c(NC=O)cc(-c4ccc(N5CCN(C)CC5)cc4)cn23)c1`: the inhibition was -143%.

Regarding `Cc1c(C(=O)NCc2ccc(C#N)cc2)sc(=O)n1Cc1ccc(C(=O)N(C)C)cc1`, the inhibition is 7.87%. As for `CS(=O)(=O)N1CCC(C(=O)N2CCN(c3ccccc3)CC2)CC1`, the figure is 8.23%. As for `CC(=O)N1CCN(Cc2cc(=O)oc3cc(C)ccc23)CC1`, the figure is -2.53%; as for `CC(O)c1ccc(OCCN(C)c2ccccn2)cc1` (centres undefined), -135%. As for `CC1(C)Cc2nc3sc4c(SCC(=O)NC(c5ccccc5)c5ccccc5)ncnc4c3cc2CO1`, the figure is -23%; as for `CN(c1ccc2nc3ccccc3c(=O)n2n1)C1CCCCC1`, 81.5% (active); as for `CCCOc1ccc(F)cc1-c1cc(C(=O)Nc2ccc(F)cc2)[nH]n1`, -8.32%.

Regarding `CCN1/C(=C\c2ccc3ccccc3[n+]2CC)Sc2cc(C)ccc21`, the inhibition was 95.8% (active). As for `Cc1cc(Br)cn2c(Cc3ccsc3)c(-c3ccc(C#N)cc3)nc12`, the figure is -3.22%. As for `O=C(/C=C/[C@H]1O[C@@H](n2cnc3c(NC(=O)c4ccccc4)ncnc32)[C@H](O)[C@@H]1O)NCc1ccccc1`, the figure is -2.88%; as for `Cc1cc(O)ccc1-c1cc(C(=O)NCc2cc(C(F)(F)F)cc(C(F)(F)F)c2)[nH]n1`, 5.2%.

In the case of `COc1ccc(-c2[nH]ncc2/C=N/NC(=O)c2cc(Br)ccc2O)c(OC)c1`, the inhibition was 5.43%.
